# Shown are actives, neighbours in structure and some others; about 5.9% of the full set was active somewhere.
# S2 tox: viability counter-screen for ATXN expression inhibitors. S2 cells (HEK-293 line with an ATXN2-luciferase reporter) viability, CellTiter-Fluor protease fluorescence, 24 h. Potency, µM (doses to about 56.7 µM), actives largely listed as cytotoxic. 400,000 compounds, 0.49% hits. AID 651635; note: nearly all actives have a fitted effect of over 40% in size
# KB-3-1 cytotox: KB-3-1 parental cell cytotoxicity; KB-3-1 viability, CellTiter-Glo ATP luminescence, 72 h; Potency, µM (top dose mostly 46.1 µM), usual class: cytotoxic; 400,000 compounds, 1.4% hits; note: % is set by controls: 0 for no effect and ±100 for the full control effect; nearly all actives have a fitted effect of over 60% in size
#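 Cytotoxicity measured as CellTiter-Glo luminescence after 72 h at 37 C. Compound titrations were pinned onto drug-naive KB-3-1 parental adenocarcinoma cells grown in DMEM with 10% FBS, and normalized data fitted to concentration-response curves.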
# TGFb inhibitor: inhibitors of TGF-b signaling; HepG2 CAGA-GFP TGF-b/SMAD3 reporter, GFP fluorescence, 18 h; TGF-beta stimulated, 500 pg/mL final; Potency, µM (series often up to 46.1 µM), for inactives: top-dose activity, negative = inhibition, hits mostly inhibitors; 410,000 compounds, 1.2% hits; AID 588855; note: % is set by controls: 0 for no effect and ±100 for the full control effect; nearly all actives have a fitted effect of over 65% in size
#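 TGF-beta reporter screen: HEPG2 CAGA-GFP, 1% FBS, 500 pg/mL TGF-beta final, 18 h; per-cell GFP summed per well; curves fitted and categorized by class.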
# ATXN2 expr inh: inhibitors of ATXN2 expression | HEK-293 ATXN2-luciferase reporter, luminescence, 24 h | Potency, µM (series often up to 57 µM), for inactives: at the top dose activity change, negative = inhibition, hits mostly inhibitors | 360,000 compounds, 0.72% hits; note: % is set by controls: 0 for no effect and ±100 for the full control effect; nearly all actives have a fitted effect of over 55% in size
#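 ATXN2-luciferase reporter cells (luciferase flanked by upstream and downstream ATXN2 gene portions) were treated 24 h at 37 °C with compounds at up to 57 uM. SteadyGlo luminescence gave expression; GF-AFC fluorescence gave viability.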
# HepG2 tox: counter-screen for TGF-b inhibitors: cytotoxicity in HepG2 cells. HepG2 CAGA-GFP viability, ATP luminescence, 18 h. Potency, µM (highest dose often 46.1 µM), without a hit: at the highest dose activity change, negative = cytotoxicity, most hits filed as cytotoxic. 410,000 compounds, 0.76% hits. AID 588856
#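 CellTiter-Glo luminescence gave cytotoxicity after 18 hours at 37 degrees C. The cells were HepG2 CAGA-GFP in 1% FBS DMEM, stimulated with 500 pg/mL TGF-beta after compound addition. %Activity was normalised to no-cell wells (complete cell-killing) and DMSO (no toxicity), and curves were fitted and classified.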
# KB-V1 cytotox: KB-V1 MDR subline cytotoxicity. KB-V1 MDR cells viability, CellTiter-Glo, 72 h. Potency, µM (series often up to 46.1 µM), most hits filed as cytotoxic. 400,000 compounds, 3.4% hits; note: % is set by controls: 0 for no effect and ±100 for the full control effect; nearly all actives have a fitted effect of over 60% in size
#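 Luminescent ATP read-out (CellTiter-Glo, 10 min) measures survival of drug-selected KB-V1 MDR cells after 72 h, 37 degrees C compound exposure. Medium: phenol-red-free DMEM, 10% FBS. Values from fitted concentration-response curves.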
# * hit, by the source's call; i = inactive; ? = inconclusive; nt = not tested or not shown. Calls come from the whole dose curve; as a rule, active = well fitted curve in the direction sought with a large enough effect; inconclusive = small, poorly fitted or top-dose-only effect, or another doubt; inactive = no such curve, though single readings can be large; an effect the other way counts as inactive or inconclusive. Potency is the fitted concentration of half-maximal effect.
SMILES,S2 tox,KB-3-1 cytotox,TGFb inhibitor,ATXN2 expr inh,HepG2 tox,KB-V1 cytotox
O=C(Nc1ccc[n+](CC(=O)c2cccc3ccccc23)c1)c1ccccc1,i,23µM*,?,?,-75%,i
Cc1sc2nc(CSc3nnc(Cc4cccs4)n3C3CCCCC3)[nH]c(=O)c2c1C,i,i,13%,-13%,2%,i
Cc1cc(/C=C(/C#N)c2nc3ccccc3[nH]2)c(C)n1-c1cccc([N+](=O)[O-])c1,i,?,-21%,0%,-21%,?
CCC(=O)Nc1ccc2oc(-c3cccc(C)c3)nc2c1,i,i,0%,34%,20µM*,?
CC(=O)c1ccc(Nc2nc(C(N)Cc3ccc(Cl)cc3)cs2)cc1 (stereo not given),?,?,?,?,-80%,i
COc1ccccc1CNc1nc(NCc2cccs2)nc2ccsc12,?,i,11µM*,?,-34%,i
COc1cccc(Cc2nc3cccnc3n2C2CCN(Cc3ccc(C)s3)CC2)c1,i,nt,nt,nt,nt,nt
CCOC(=O)C(C)NC(=O)C1CCN(c2ncnc3c2nc2n3CCCCC2)CC1 (stereo not given),nt,nt,7%,nt,7%,nt
CCOC(=O)c1[nH]c(C)c(C(=O)Nc2ccc(C)cc2C)c1C,i,2.6µM*,-4%,4%,-5%,3.7µM*
Cc1cccc(N2C(=O)CC(SC(=Nc3ccccc3)Nc3ccccc3)C2=O)c1 (stereo not given),i,?,7%,4%,-19%,18µM*
CC(=O)c1ccc(NCC(=O)N2CCN(S(=O)(=O)c3ccccc3)CC2)cc1,?,i,-22%,nt,-10%,i
CCc1cccc(CC)c1NC(=O)CN1C2CCCC1CC(NC(=O)Nc1cccc(OC)c1)C2 (stereo not given),i,?,-14%,3%,-35%,21µM*
Cc1c(C(=O)Nc2ccc3c(c2)OCCO3)oc2ccc(Br)cc12,i,i,-24%,33%,-31%,21µM*
CCCCN(C)CCNC(=O)c1ccc(Cn2c(=S)[nH]c3ccc(Br)cc3c2=O)cc1,i,i,11µM*,nt,-39%,i
CCOc1ccc(-n2ccnc2SCC(=O)Nc2cc(C)on2)cc1,i,i,?,-14%,-4%,15µM*
Fc1cc2[nH]c(=S)[nH]c2cc1Cl,i,8.2µM*,8%,3%,-6%,3.7µM*
Cc1cccc(C)c1NC(=O)CCCSc1nc2ccccc2s1,i,i,?,1%,-2%,i
Cc1ccc2c(c1)c1nc3ccccc3nc1n2CCN1CCOCC1,i,i,10%,-16%,-4%,21µM*
CCS(=O)c1scc(-c2ccc(Cl)cc2)c1C#N (stereo not given),i,?,-17%,nt,4%,21µM*
COC(=O)c1c(-c2ccc(Br)cc2)csc1NC(=O)Cc1ccc(OC)c(OC)c1,i,?,?,-14%,-12%,7.3µM*
COc1ccccc1CN1CCC2(CC1)c1ccccc1[C@@H](NC(=O)c1ccco1)[C@@H]2OC,i,nt,nt,nt,nt,nt
CC1(C(=O)Nc2cnc3ccccc3c2)CCN1C(=O)c1ccccc1CCc1ccccc1 (stereo not given),i,?,?,20µM*,-36%,18µM*
CCOC(=O)[C@]12CCC=C1N(Cc1ccc3c(c1)OCO3)C(=O)[C@H](CC(=O)NCCCN1CCCC1=O)C2,i,i,nt,4%,nt,?
CC(=O)c1cccc(-c2ccnc3c2CC(C(=O)Nc2ccc(F)c(Cl)c2)O3)c1 (stereo not given),i,?,?,?,3%,21µM*
CCOC(=O)c1c(C)[nH]c(C(=O)CSc2ccc(Cl)cc2)c1C,i,i,2%,34%,-2%,18µM*
SMILES,S2 tox,KB-3-1 cytotox,TGFb inhibitor,ATXN2 expr inh,HepG2 tox,KB-V1 cytotox
Cc1nc(SCC(=O)Nc2ccccc2F)[nH]c(=O)c1Cc1ccccc1,nt,nt,nt,nt,3%,nt
CN(CC(=O)NCc1ccc(F)cc1)S(=O)(=O)c1cccc2nsnc12,?,i,-2%,-2%,-2%,i
Cc1cccc(OCCn2c(SCC(N)=O)nc3ccccc32)c1,i,i,4%,-8%,-25%,i
Cn1c(SC/C=C/c2ccccc2)nnc1-c1cccs1,i,i,-6%,-2%,-25%,i
Cc1ccc(NC(=O)c2cc(S(=O)(=O)NC3CCCCC3)ccc2F)cc1Cl,nt,nt,10µM*,nt,10µM*,nt
O=C(Nc1ccc(Cc2ccncc2)cc1)C1CCC(N2C(=O)C3C4C=CC(C4)C3C2=O)CC1 (stereo not given),?,i,-9%,?,-16%,?
CN(C)c1ccc(N=Nc2nccs2)cc1,10µM*,i,-4%,nt,-19%,i
CC(=O)Nc1cccc(OCc2cccc([N+](=O)[O-])c2)c1,?,?,-19%,19%,-11%,13µM*
CCN(CC)S(=O)(=O)c1cc(NC(=O)CNc2cccc(S(=O)(=O)N3CCOCC3)c2)ccc1C,i,8.2µM*,?,2%,-5%,i
CCOc1ccccc1NC(=O)C1CCCCN1S(=O)(=O)c1ccccc1 (stereo not given),?,?,0%,-11%,5%,8.2µM*
Cc1ccc(Nc2nnc(SCC(=O)Nc3ccccc3[N+](=O)[O-])s2)cc1,i,i,8%,-3%,-44%,?
CC(C)n1c(SCC(=O)c2ccc(F)cc2)nc2c(sc3ccccc32)c1=O,i,i,18%,16%,7%,i
O=C(Cn1c(-c2cccs2)cc2cc(Cl)ccc21)N1CCN(c2ccccc2F)CC1,i,i,-19%,16%,-8%,i
N#C/C(=C\c1ccc(Sc2ccc(Cl)cc2)o1)c1nc2ccccc2[nH]1,i,i,5%,2%,-31%,15µM*
CCN1CCC(O)(/C=C/c2ccc(C(C)C)cc2)C(C(=O)/C=C/c2ccc(C(C)C)cc2)C1 (stereo not given),nt,?,8.9µM*,?,13µM*,?
CCCOc1ccc(CC2C(=O)Nc3ccc(Br)cc32)cc1 (stereo not given),?,i,11µM*,-24%,-95%,i
CCOc1ccc(CNC(=O)c2cc3oc4ccccc4c3n2C)cc1,i,?,-19%,47%,-18%,?
Cc1cc(C(=O)Nc2ccccc2-c2nc(CNC(=O)C3COc4ccccc4O3)c(C)o2)c(C)o1 (stereo not given),i,nt,nt,nt,nt,nt
CCOC(=O)N1CCN(C(=O)CN(c2ccccc2F)S(=O)(=O)c2ccc(C)cc2)CC1,i,i,-6%,-3%,-1%,i

# Screening data: PubChem, National Center for Advancing Translational Sciences (NCATS)
